Test results: PubChem BioAssay
Unmarked numbers belong to inactive results. No rule for the calls is given here.

These compounds were tested against Pantothenate synthetase (Mycobacterium tuberculosis (strain ATCC 25618 / H37Rv)) (UniProt P9WIL5) (assay: Recombinant Mtb pantothenate synthetase (PanC) inhibitors, coupled enzyme, confirmatory (AID 375;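 also: 0% = full reaction with vehicle and 100% = no enzyme background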)). Settings: coupled enzyme assay; at 10 µM, stronger effect = higher value.
Sequence of Pantothenate synthetase (Mycobacterium tuberculosis (strain ATCC 25618 / H37Rv)) (P9WIL5 whole entry, looked up): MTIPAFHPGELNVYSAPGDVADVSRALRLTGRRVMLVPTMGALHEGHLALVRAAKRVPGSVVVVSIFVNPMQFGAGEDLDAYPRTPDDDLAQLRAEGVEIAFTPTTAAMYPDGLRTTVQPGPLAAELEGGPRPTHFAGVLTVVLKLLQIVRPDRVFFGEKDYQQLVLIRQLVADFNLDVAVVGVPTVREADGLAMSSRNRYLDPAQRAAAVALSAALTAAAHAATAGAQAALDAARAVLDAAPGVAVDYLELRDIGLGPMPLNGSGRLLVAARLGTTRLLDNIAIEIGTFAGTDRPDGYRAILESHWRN

| SMILES | inhibition |
| --- | --- |
| CC(=O)Nc1c(O)nc(SCC(=O)Nc2nnc(CC(C)C)s2)[nH]c1=O | 9% |
| Cc1ccc(-c2oc3ccccc3c(=O)c2O)cc1 | 0% |
| O=C(Nc1cccc(NC(=O)c2ccco2)c1)c1ccc2c(c1)OCO2 | 0% |
| Cc1[nH]n2c(=O)cc(Cc3ccccc3)nc2c1C#N | 0% |
| COc1cccc(CN(C)CC(=O)NC(=O)NCc2ccco2)c1 | 0% |
| COCCn1nnnc1C(c1cc2cc(OC)ccc2[nH]c1=O)N1CCC(Cc2ccccc2)CC1 (configuration not stated) | 3% |
| Cc1cc(Cl)c(S(=O)(=O)NC2CCCCC2)cc1OCC(=O)Nc1nncs1 | 3% |
| COc1cccc(-n2nc(C(=O)Nc3ccc4c(c3)OCO4)c3ccccc3c2=O)c1 | 0% |
| COc1ccc(N2C(=O)CC(NC3CC3)C2=O)cc1 (configuration not stated) | 0% |
| CCOc1cc(C(=O)Nc2c3c(nn2C(C)(C)C)CS(=O)C3)cc(OCC)c1OCC (configuration not stated) | 4% |
| Cc1nc2ccc(S(=O)(=O)NC(C(=O)N3CCCC3)C(C)C)cc2s1 (configuration not stated) | 0% |
| O=C1CC(C2CCCO2)C(=O)N1Cc1ccccc1 (configuration not stated) | 0% |
| Cc1c(/C(O)=C2/C(=O)C(=O)N(CCN3CCOCC3)C2c2cccnc2)cnn1-c1ccccc1 (configuration not stated) | 1% |
| COC(=O)Nc1nc2c(C)cccc2s1 | 0% |
| Cc1cccc2cc(CN(Cc3nnnn3Cc3ccco3)C3CCCC3)c3nnnn3c12 | 3% |
| Cc1ccccc1Nc1nc(N)nc(CSCc2c(C)noc2C)n1 | 0% |
| COc1ccc(S(=O)(=O)NCC(=O)N(CC(=O)NCC2CCCO2)c2ccccc2C)cc1 (configuration not stated) | 8% |
